The record followed here is PubChem BioAssay AID1671202 (University of Kansas High Throughput Screening Laboratory, 2021).

Values joined by “and” are separate entries in the source; they are usually repeats but may differ in a detail not shown here. Identical values can stand only once. Hit rate of the full screen: of about 190,000 compounds, about 6,900 (3.6%) were called active. What follows is part of a selection rich in actives, with near analogues and random picks from the rest. A number with no mark means an inactive call. Cut-off read from the data, not from the text of the source: active = inhibition above about 50%; inactive = the rest.

The target of the assay is Huntingtin (Homo sapiens) (UniProt P42858). The assay is described as follows: mutant huntingtin-calmodulin interaction inhibitors – biochemical, AlphaScreen, primary screen (AID 1671202).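 Note: 0% = both proteins with DMSO and 100% = one protein alone.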 To be noted: AlphaScreen His-mHTT/GST-CaM binding, luminescence; at 15 µM; active compounds read high. (In general: Alpha assays give light when donor and acceptor beads are brought close together.)
Huntingtin (Homo sapiens), sequence (P42858 whole entry, looked up, stated change not applied): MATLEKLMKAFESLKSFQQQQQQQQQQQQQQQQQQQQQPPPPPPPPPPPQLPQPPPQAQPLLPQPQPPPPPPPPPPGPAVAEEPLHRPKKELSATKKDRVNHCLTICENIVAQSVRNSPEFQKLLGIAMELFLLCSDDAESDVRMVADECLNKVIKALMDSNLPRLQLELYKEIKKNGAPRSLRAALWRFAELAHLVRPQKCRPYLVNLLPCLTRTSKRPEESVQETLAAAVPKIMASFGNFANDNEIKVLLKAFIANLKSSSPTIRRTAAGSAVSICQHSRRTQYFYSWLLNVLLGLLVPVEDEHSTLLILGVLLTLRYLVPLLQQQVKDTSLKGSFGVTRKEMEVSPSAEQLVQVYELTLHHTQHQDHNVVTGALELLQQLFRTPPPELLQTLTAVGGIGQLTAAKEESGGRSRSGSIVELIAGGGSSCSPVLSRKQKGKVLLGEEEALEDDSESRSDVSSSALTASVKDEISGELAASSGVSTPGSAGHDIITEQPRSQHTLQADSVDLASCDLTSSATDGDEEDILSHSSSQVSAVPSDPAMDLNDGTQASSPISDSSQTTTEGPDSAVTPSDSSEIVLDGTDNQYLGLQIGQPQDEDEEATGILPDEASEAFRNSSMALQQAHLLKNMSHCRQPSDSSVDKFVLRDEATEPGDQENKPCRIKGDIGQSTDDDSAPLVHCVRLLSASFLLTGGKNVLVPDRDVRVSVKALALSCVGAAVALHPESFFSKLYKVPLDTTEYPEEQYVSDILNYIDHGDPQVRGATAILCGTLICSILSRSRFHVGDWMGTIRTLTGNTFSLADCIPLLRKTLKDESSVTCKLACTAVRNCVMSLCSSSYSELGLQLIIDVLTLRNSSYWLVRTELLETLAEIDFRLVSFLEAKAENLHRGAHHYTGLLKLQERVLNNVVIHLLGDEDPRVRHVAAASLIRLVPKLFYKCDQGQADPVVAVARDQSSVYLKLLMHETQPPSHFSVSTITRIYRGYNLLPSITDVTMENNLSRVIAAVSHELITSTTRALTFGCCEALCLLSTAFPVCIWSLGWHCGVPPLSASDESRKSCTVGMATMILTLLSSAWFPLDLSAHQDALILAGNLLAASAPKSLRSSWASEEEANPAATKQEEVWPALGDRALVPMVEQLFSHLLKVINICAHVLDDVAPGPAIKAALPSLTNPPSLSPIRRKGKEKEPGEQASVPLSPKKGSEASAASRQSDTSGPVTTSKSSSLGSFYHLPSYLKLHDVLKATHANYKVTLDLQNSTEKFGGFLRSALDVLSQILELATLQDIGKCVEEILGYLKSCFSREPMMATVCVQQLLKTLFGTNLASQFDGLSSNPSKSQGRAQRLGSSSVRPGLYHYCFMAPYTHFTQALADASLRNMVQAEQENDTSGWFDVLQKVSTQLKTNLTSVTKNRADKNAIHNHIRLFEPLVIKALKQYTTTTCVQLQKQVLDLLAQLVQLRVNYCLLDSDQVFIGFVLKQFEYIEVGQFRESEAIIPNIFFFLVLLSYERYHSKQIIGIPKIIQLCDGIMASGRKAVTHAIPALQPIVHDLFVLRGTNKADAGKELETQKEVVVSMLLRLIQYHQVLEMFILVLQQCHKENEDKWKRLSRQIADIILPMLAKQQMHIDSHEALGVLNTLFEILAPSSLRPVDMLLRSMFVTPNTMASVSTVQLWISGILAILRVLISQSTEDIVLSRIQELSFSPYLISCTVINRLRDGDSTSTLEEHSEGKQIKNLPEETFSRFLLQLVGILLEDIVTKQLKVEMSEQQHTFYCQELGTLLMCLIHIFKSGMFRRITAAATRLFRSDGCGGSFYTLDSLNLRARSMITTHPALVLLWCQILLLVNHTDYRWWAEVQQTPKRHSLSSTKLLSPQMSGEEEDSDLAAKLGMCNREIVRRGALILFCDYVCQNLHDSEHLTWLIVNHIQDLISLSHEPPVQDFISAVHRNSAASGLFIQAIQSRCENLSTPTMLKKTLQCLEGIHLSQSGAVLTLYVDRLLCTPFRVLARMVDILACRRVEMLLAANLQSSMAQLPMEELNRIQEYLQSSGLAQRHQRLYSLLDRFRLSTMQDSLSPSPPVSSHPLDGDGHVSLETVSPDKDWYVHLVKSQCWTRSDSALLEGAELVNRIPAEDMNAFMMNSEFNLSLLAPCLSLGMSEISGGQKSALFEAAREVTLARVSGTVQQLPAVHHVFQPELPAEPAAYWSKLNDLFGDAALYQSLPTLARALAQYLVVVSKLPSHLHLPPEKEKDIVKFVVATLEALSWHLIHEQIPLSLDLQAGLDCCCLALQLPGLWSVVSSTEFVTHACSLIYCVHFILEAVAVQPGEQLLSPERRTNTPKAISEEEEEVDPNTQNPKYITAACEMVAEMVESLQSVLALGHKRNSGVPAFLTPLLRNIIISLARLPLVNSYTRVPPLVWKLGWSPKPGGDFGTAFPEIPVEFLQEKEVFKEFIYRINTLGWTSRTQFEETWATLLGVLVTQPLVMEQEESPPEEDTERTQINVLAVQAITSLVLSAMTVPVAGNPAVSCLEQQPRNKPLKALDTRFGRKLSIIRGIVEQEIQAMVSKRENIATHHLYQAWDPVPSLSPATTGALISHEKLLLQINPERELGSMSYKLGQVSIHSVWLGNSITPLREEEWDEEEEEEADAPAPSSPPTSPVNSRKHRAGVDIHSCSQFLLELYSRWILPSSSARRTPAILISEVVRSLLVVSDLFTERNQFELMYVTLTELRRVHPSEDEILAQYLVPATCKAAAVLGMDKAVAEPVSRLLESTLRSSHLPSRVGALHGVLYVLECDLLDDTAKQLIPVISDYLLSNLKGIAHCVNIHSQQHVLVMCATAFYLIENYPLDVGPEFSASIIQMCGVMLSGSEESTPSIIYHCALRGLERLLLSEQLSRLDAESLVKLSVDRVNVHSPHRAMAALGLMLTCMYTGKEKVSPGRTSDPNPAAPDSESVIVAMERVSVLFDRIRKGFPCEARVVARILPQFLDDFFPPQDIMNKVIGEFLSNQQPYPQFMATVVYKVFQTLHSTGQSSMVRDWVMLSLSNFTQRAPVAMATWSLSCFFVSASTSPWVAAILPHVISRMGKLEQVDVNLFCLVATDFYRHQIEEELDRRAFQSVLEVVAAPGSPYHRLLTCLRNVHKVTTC
As a reminder, the inhibition is the relative decrease from the control value, in per cent. As for `COc1ccc(CCC(=O)N2CCC3(C2)C(=O)N(C)c2ccc(OC)cc23)cc1` (stereo not given), the inhibition was 6.74%.
Then `CCOC(=O)c1ccc(NC(=O)c2cccn(Cc3ccc(C(F)(F)F)cc3)c2=O)cc1`, with 83.3% (active); and `CC(C)CCNC(=O)CN1C(=O)C(C)N=C(c2ccccc2)c2ccccc21` (stereo not given), with 5%; and `CCN(CC)CC#CCOc1ccccc1`, with -4.9%.
Regarding `COC(=O)c1ccc2[se]c(CC3CCCCC3)c(I)c2c1`, the inhibition was -13.6%.
Regarding `CC(C)(CNc1ccc([N+](=O)[O-])c2cccnc12)CNS(=O)(=O)c1ccc(Cl)cc1`, the inhibition was 54% (active).
The result for `CC(C)c1cc(=O)n2c(n1)SCC2CC(=O)N1CC2CC(C1)c1cccc(=O)n1C2` (stereo not given) reads -1.2%.
Then `CC(=O)c1ccc(OC(NC(=O)Cc2ccccc2)C(Cl)(Cl)Cl)cc1` (stereo not given), with 50% (active).
The result for `Cc1csc(NC(=O)c2cccn(Cc3cccc([N+](=O)[O-])c3)c2=O)n1` reads -9.9%.
For the molecule `Nc1ccc(-c2ccc(N)c(N)c2)cc1N`, the inhibition is 92.1% (active).
The result for `CC(C)CCn1c(=O)c(C(=O)Nc2ccccn2)c(O)c2ccccc21` reads -1%; that for `O=[N+]([O-])c1ccc(NCCNc2ccc([N+](=O)[O-])c3cccnc23)cc1`, 1.26%.
Then `CN1CCN(c2nnc(C(F)(F)F)s2)CC1`, with -5%.
Then `O=c1cccc2n1CC1CC2CN(Cc2cc(Cl)ccc2O)C1` (stereo not given), with 3.2%; and `CCCCS(=O)(=O)N1CCC2(C1)C(=O)N(C)c1ccc(OC)cc12` (stereo not given), with 12.5%; and `Nc1ccc(Cc2ccc(N)c(Cl)c2)cc1Cl`, with 14.7%.
On to `O=[N+]([O-])c1cccc(C(Cl)Cl)c1`, for which the inhibition is -5.2%.
Then `CCCn1c(=O)cc(C)c2ccc(OCC(=O)N3CCN(C)CC3)cc21`, with -3.5%; and `CCN(CC)CCNc1ccc([N+](=O)[O-])c2cccnc12`, with -2.5% and 9%.
For the molecule `O=C(Cc1c[nH]c2ccccc12)N1CCCN(C2CCN(Cc3ccc(F)cc3)C2=O)CC1` (stereo not given), the inhibition was 44.9%.
